Source: PubChem BioAssay
PNC inhibitor: perinucleolar compartment assembly inhibition | PC3M PTB-GFP, PNC prevalence imaging, 16 h; hits give low values | activity change (PNC), negative = inhibition, % at 10 µM | actives 3.1% (n = 140,000) | AID 2417;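 active = readout at or below -70, meaning at least 70% loss of cells showing the perinucleolar compartment, a nuclear body marking cancer cells; inconclusive = readout between -30 and a set limit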;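 note: plate controls were DMSO wells for no effect and camptothecin positive control wells for full effect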
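PC3M cells stably expressing PTB-GFP, 750–1000 cells/well, treated 16 h at 37 °C with compound (23 nl of library stock), in duplicate. After paraformaldehyde fixation and Hoechst stain, imaged at 20x; PNC prevalence scored by image analysis.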
HPGD inh: inhibitors of human 15-hydroxyprostaglandin dehydrogenase (HPGD) | P15428 | purified HPGD, NADH fluorescence kinetic, PGE2 substrate | Potency, µM, without a hit: at the highest dose activity change, negative = inhibition, most hits filed as inhibitors | actives 4.3% (n = 150,000) | AID 894; note: potency is the fitted concentration of half-maximal effect
Target sequence (P15428 whole entry, looked up): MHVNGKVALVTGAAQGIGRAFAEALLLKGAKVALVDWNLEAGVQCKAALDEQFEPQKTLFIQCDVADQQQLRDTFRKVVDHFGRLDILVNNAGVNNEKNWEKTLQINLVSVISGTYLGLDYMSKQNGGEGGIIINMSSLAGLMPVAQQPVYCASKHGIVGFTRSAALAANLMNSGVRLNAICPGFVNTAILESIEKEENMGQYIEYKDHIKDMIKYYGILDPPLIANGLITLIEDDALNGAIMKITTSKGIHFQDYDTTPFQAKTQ
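20 nM HPGD preincubated 15 min at room temperature with compound in 50 mM Tris-HCl pH 8, 0.01% Tween 20. Started with 1 mM NAD+ and 30 uM prostaglandin E2; NADH fluorescence (360/450 nm) read 5 times over 30-s intervals, last minus first.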
ALDH1A1 block: blocks purified human ALDH1A1 activity; P00352; Purified ALDH1A1, NADH fluorescence, propionaldehyde substrate; Potency, µM (top dose mostly 75.3 µM), for inactives: top-dose activity, negative = inhibition, most hits filed as inhibitors; actives 7.3% (n = 220,000); AID 1030;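 note: potency is the fitted concentration of half-maximal effect; plate controls were no enzyme wells and a reference inhibitor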
* = called active by the depositor; ? = inconclusive; · = no result given; [ ] = dose if it differs, or a comment. Compounds with a hit are over-represented: about 11% of the library has one in this group of screens. Unless noted, calls come from the whole dose curve; as a rule, active = well fitted inhibition curve with a large enough effect (not every such curve was filed as active); inconclusive = small, poorly fitted or top-dose-only effect, or another doubt; inactive = no such curve, though single readings can be large or run the other way. Unless noted, % is set by controls: 0 for no effect and ±100 for the full control effect.

SMILES	PNC inhibitor	HPGD inh	ALDH1A1 block
O=C(CCCSc1nnnn1-c1cccc2ccccc12)c1ccc(F)cc1	24.2	-22.0%	1.41µM*
CCOC(=O)N1CCC(NC(=O)C2CCC(CNS(=O)(=O)c3ccc(OC)cc3)CC2)CC1 (configuration not stated)	4.5	-4.4%	-8.0%
CC(NC(=O)CSC1=NCCS1)c1ccccc1 (configuration not stated)	59.6	·	-0.5%
CCc1ccc(S(=O)(=O)/N=C2/C=C(Sc3ncn[nH]3)C(=O)c3ccccc32)cc1	-123.3*	1.58µM*	5.01µM*
COc1ccc(NC(=O)N2CCN(S(C)(=O)=O)CC2)c(OC)c1	·	·	6.8%
COc1ccccc1CNC(=O)C1CCC1	47.1	14.1µM*	-5.2%
CCOC(=O)N1CCN(Cc2nc3c(c(=O)[nH]c(=O)n3C)n2CCCc2ccccc2)CC1	72.5	3.3%	?
Cc1ccc(/C=N/n2c(COc3ccccc3)n[nH]c2=S)o1	·	·	11.5%
Cc1ccc(C2CC(=O)NC(SCCC(C)C)=C2C#N)cc1 (configuration not stated)	0.8	?	12.6µM*
CC(C)c1ccc(NC(=S)NC2CCCCCC2)cc1	·	·	-4.5%
Cc1cc([N+](=O)[O-])nn1CCCC(=O)Nc1c(C)n(C)n(-c2ccccc2)c1=O	·	·	-15.5%
NS(=O)(=O)c1ccc(NC(=O)C(Sc2ccccc2)c2ccccc2)cc1 (configuration not stated)	6.1	-1.5%	11.5%
COc1ccc(CNC(=O)c2cnc(C)cn2)c(OC)c1	5.4	-6.2%	?
Cc1cccc(Cc2nnc(CCC(=O)N(C)C3CCOC3)o2)c1 (configuration not stated)	·	·	1.1%
Cc1c(-c2ccc(F)cc2)[n+](=O)c2c(n1[O-])CCCCC2	5.3	-2.4%	13.5%
Cc1ccc(C(=O)CC2(O)C(=O)N(CN3CCOCC3)c3ccccc32)cc1 (configuration not stated)	19.6	-15.3%	14.1µM*
CCc1cccc(N(CC(=O)NCc2ccc(F)cc2)C(=O)c2csnn2)c1	·	·	-9.1%
COc1ccc(NC(=O)C2C3CCC4C(CCC32)C4(Cl)Cl)cc1 (configuration not stated)	-11.4	-11.4%	-0.7%
Cc1ccc(S(=O)(=O)Nc2ccccc2/C=N/c2nc3ccccc3n2C)cc1	?	-21.3%	5.4%
Cc1ccc(S(=O)(=O)N/N=C/c2cccc(OC3CSC3)c2)cc1	-9.2	-15.4%	-5.2%
c1ccc(-c2nn3c(Cn4cnc5ccccc54)nnc3s2)cc1	-2.6	4.47µM*	2.24µM*
Cc1ccc([C@@H](O)c2cnc(C)n2Cc2ccccc2)cc1	·	-6.5%	10.1%[13.5 µM]
O=C(N1CCOCC1)N1CCC(n2nnc3ccccc32)CC1	-7.2	-16.7%	-19.3%
Cc1ccc(-n2nnnc2SCC(=O)Nc2sccc2C#N)cc1	30.0	-12.1%	0.8%
C/C=C/c1ccc(OCCCNC2CCCC2)c(OC)c1	?	-5.6%	28.2µM*
SMILES	PNC inhibitor	HPGD inh	ALDH1A1 block
Cc1ccc(C2=NOC(=O)/C2=C\C=C\c2ccccc2)cc1	·	·	3.55µM*
CCCCNC(=O)CCn1nc(-c2ccccc2)ccc1=O	?	-6.7%	6.5%
CSC(=S)N/N=C(\C)c1ccc(Br)cc1	·	·	19.0%
CC1(CC(=O)N/N=C/c2cc3c(cc2Br)OCO3)OCCO1	·	·	-4.9%
O=C(CN1CCN(Cc2ccccc2Cl)CC1)N/N=C/C=C/c1ccccc1[N+](=O)[O-]	13.2	-10.5%	-10.2%
COc1ccc(-n2cnc3cc(NS(=O)(=O)c4ccccc4)ccc32)cc1	-5.0	11.2µM*	?
COc1ccc(OC)c(NC(=O)CN2C(=O)c3ccccc3S2(=O)=O)c1	23.4	2.3%	-13.5%
O=c1[nH]c(/C(Cl)=C/c2cc(Cl)ccc2O)nc2cc(Cl)ccc12	8.0	8.91µM*	6.8%
CCOC(=O)N1CCC(n2c(SCC(=O)NCCc3ccc(S(N)(=O)=O)cc3)nc3ccccc3c2=O)CC1	·	·	-12.2%
O=C(CC1C(=O)NCCN1Cc1ccc(F)c(F)c1)NCCCn1ccnc1 (configuration not stated)	·	·	-9.7%
C=CCOc1c(Br)cc(CNc2ccc3[nH]c(=O)[nH]c3c2)cc1OCC	·	·	-2.7%
Cn1cc(Cl)c(-c2n[nH]c(=S)n2C2CCCCC2)n1	·	·	1.5%
CC(=O)C1=C(C)NC(SCC(N)=O)=C(C#N)C1c1sccc1C (configuration not stated)	116.8	?	?
CCc1nc(NC(=O)NS(=O)(=O)c2ccccc2C(=O)OC)nc(OC)n1	·	·	1.9%
COC(=O)C(C)N1C(=O)S/C(=C/c2cc(C)n(C(C)C)c2C)C1=O (configuration not stated)	22.9	-11.6%	?
CC1CC1C(=O)OCC(=O)NC(=O)NCc1ccco1 (configuration not stated)	-87.5*	-10.0%	9.0%
Cc1cc(Cl)ccc1N=c1ssnc1Cl	27.6	4.47µM*	1.26µM*
O=C(Oc1ccc(NC2=NS(=O)(=O)c3ccccc32)cc1)c1cccnc1	·	·	6.8%
Cc1ccc(-n2c(SCC(=O)N3Cc4ccccc4CC3C(=O)O)nnc2-c2cccnc2)c(C)c1 (configuration not stated)	30.8	·	6.3%
Cc1ccc(C)c(N2CCN(C(=O)CCn3c(=S)[nH]c4cc5c(cc4c3=O)OCO5)CC2)c1	1.0	-5.8%	5.0%
O=C(Nc1ccon1)c1ccc(Cl)s1	?	17.8µM*	8.6%
O=S(=O)(Nc1ccccc1O)c1cccc2cccnc12	·	·	-10.7%
COc1ccc(NC(=O)N2CC[C@@]3(CCCNC3)C2)cc1	·	-3.9%	14.1µM*
Cc1nn(Cc2ccccc2)c(C)c1NC(=O)CCCn1nc(C)c([N+](=O)[O-])c1C	-9.9	-12.9%	?
Cc1ccc(/C=N/NC(=O)CCSc2ccccc2)cc1	6.8	-18.5%	-4.9%
Cc1ccc(Cc2cnc(NC(=O)c3ccco3)s2)cc1	13.5	-6.4%	-10.5%
COc1cc(NS(=O)(=O)c2ccc(NC(=S)NC(=O)c3sc4cc(F)ccc4c3Cl)cc2)nc(OC)n1	7.6	15.8µM*	8.91µM*
COc1cccc(N2C(=O)C(c3ccccc3)=C(c3nc4ccccc4s3)C2NC(C)=O)c1 (configuration not stated)	12.2	-18.0%	?
Cc1cc(C)n(-c2nc3c(c(=O)[nH]c(=O)n3C)n2Cc2cccc(Br)c2)n1	-7.5	15.8µM*	0.5%
O=C1SCC(c2ccc(Cl)cc2Cl)=NN1Cc1nnc(-c2ccccc2)o1	24.2	31.6µM*	-6.7%
